From PubChem BioAssay AID1159580 (chemical genetic matrix, 2015)
Values joined by “and” are separate entries in the source; they are usually repeats but may differ in a detail not shown here. Equal entries are not always repeated. Hit rate of the full screen: of about 5,500 compounds, about 2,000 (36%) were called active. Not shown: some 18% with an inconclusive outcome. Rule as the data show it: active = normalized growth mostly below about 0.91 (no sharp cut-off); inconclusive = no clear call, values can overlap the other calls; inactive = mostly above about 0.92. The list shows a part of the results.

Test: chemical genetic growth profiling, strain panel (AID 1159580);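 also: tested at 20 µM; growth read once vehicle control cultures reached saturation at 30 °C; 1 = growth at the plate median or of vehicle wells; lower values mean less growth of the strain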
Conditions: S. cerevisiae deletion strains, growth OD

Measured: normalized growth

COc1cc(/C=C/C(=O)O)cc(OC)c1OC
inactive: locus YAL021C, strain ccr4, hits give low values 0.979 | locus YAL026C, strain drs2, hits give low values 0.999 | locus YAL030W, strain snc1, hits give low values 0.988 | locus YBL061C, strain skt5, hits give low values 0.993 | locus YBR009C, strain hhf1, hits give low values 1.02 | locus YBR021W, strain FUR4, hits give low values 0.998 | locus YBR023C, strain chs3, hits give low values 0.993 | locus YBR171W, strain sec66, hits give low values 1 | locus YBR229C, strain ROT2, hits give low values 1.01 | locus YBR231C, strain swc5, hits give low values 0.941 | locus YBR279W, strain paf1, hits give low values 0.973 | locus YCL011C, strain gbp2, hits give low values 0.99 | locus YCL016C, strain dcc1, hits give low values 0.994 | locus YCL029C, strain bik1, hits give low values 1.01 | locus YCL061C, strain MRC1, hits give low values 1 | locus YCL069W, strain vba3, hits give low values 0.992 | locus YCR088W, strain abp1, hits give low values 0.989 | locus YDL005C, strain med2, hits give low values 0.979 | locus YDL035C, strain GPR1, hits give low values 1.01 | locus YDL040C, strain nat1, hits give low values 0.99 | locus YDL074C, strain BRE1, hits give low values 1.02 | locus YDL101C, strain DUN1, hits give low values 1.01 | locus YDL134C, strain PPH21, hits give low values 1.02 | locus YDL185W, strain tfp1, hits give low values 1.01 | locus YDL192W, strain arf1, hits give low values 1.01 | locus YDR001C, strain nth1, hits give low values 0.985 | locus YDR069C, strain doa4, hits give low values 0.991 | locus YDR101C, strain arx1, hits give low values 1.01 | locus YDR137W, strain rgp1, hits give low values 1 | locus YDR159W, strain sac3, hits give low values 0.986 | locus YDR162C, strain NBP2, hits give low values 1.03 | locus YDR195W, strain ref2 0.99 | locus YDR297W, strain sur2, hits give low values 1 | locus YDR318W, strain mcm21, hits give low values 1.01 | locus YDR334W, strain swr1, hits give low values 0.987 | locus YDR335W, strain msn5, hits give low values 0.987 | locus YDR388W, hits give low values 1.01 | locus YDR392W, strain spt3, hits give low values 0.946 | locus YDR502C, strain sam2, hits give low values 0.991 | locus YEL003W, strain gim4, hits give low values 0.994 | locus YEL037C, strain rad23, hits give low values 0.984 | locus YEL061C, strain CIN8 (second series), hits give low values 0.99 | locus YEL061C, strain CIN8, hits give low values 1.01 | locus YER015W, strain faa2, hits give low values 0.975 | locus YER016W, strain bim1, hits give low values 0.99 | locus YER110C, hits give low values 1.03 | locus YER111C, strain swi4, hits give low values 0.984 | locus YER155C, strain BEM2 (second series), hits give low values 1.01 | locus YER155C, strain BEM2, hits give low values 1.01 | locus YER167W, strain BCK2, hits give low values 1.01 | locus YFR010W, strain ubp6, hits give low values 0.988 | locus YGL078C, strain dbp3, hits give low values 1.02 | locus YGL086W, strain mad1, hits give low values 0.997 | locus YGL167C, strain pmr1, hits give low values 0.982 | locus YGL173C, strain kem1, hits give low values 0.985 | locus YGL227W, strain vid30, hits give low values 0.997 | locus YGL240W, strain doc1, hits give low values 1 | locus YGL248W, strain PDE1, hits give low values 1.02 | locus YGL253W, strain hxk2, hits give low values 0.993 | locus YGR078C, strain PAC10, hits give low values 1.01 | locus YGR135W, strain pre9, hits give low values 1.02 | locus YGR252W, strain gcn5, hits give low values 1.02 | locus YHR013C, strain ard1, hits give low values 0.967 | locus YHR027C, strain rpn1, hits give low values 1 | locus YHR030C, strain SLT2, hits give low values 1 and 1.01 | locus YHR079C, strain IRE1 (second series), hits give low values 1.03 | locus YHR079C, strain IRE1, hits give low values 1 | locus YHR094C, strain hxt1, hits give low values 1.02 | locus YHR129C, strain ARP1, hits give low values 1.01 | locus YHR142W, strain chs7, hits give low values 0.986 | locus YHR200W, strain rpn10, hits give low values 1.02 | locus YIL066C, strain RNR3, hits give low values 1.01 | locus YIL073C, strain SPO22, hits give low values 1.08 | locus YIL125W, strain kgd1, hits give low values 1.01 | locus YIR030C, strain dcg1, hits give low values 1.02 | locus YJL092W, strain hpr5, hits give low values 0.991 | locus YJL095W, strain BCK1 (second series), hits give low values 0.994 | locus YJL095W, strain BCK1, hits give low values 1.01 and 1.03 | locus YJL115W, strain asf1, hits give low values 0.976 | locus YJL129C, strain trk1, hits give low values 0.971 | locus YJL134W, strain LCB3, hits give low values 1 | locus YJL154C, strain vps35, hits give low values 0.992 | locus YJL164C, strain tpk1, hits give low values 0.987 | locus YJL166W, strain qcr8, hits give low values 0.994 | locus YJL168C, strain set2, hits give low values 1.01 | locus YJL187C, strain SWE1 (second series), hits give low values 1.01 | locus YJL187C, strain SWE1, hits give low values 0.991
